Several values for one entry are separate records, joined by “and”; a condition that tells them apart may be missing. Identical values can stand only once. In all, about 16,000 compounds went through this assay and about 5,800 (36%) were called active. About 23% were inconclusive and are not listed. The call rests on the fitted dose curve; in most records, active means well fitted curve in the direction sought with a large enough effect; inconclusive means small, poorly fitted or top-dose-only effect, or effect the other way; inactive means no such curve, though single readings can be large or run the other way. The list shows a part of the results. More than one record can exist for a structure, and the calls need not agree.

For orientation: AC50 means the concentration giving half of the maximal activity seen.
On the % scale 0 is the no-effect control and ±100 the full control effect.

The target of the assay is Cytochrome P450 2C19 (Homo sapiens) (UniProt P33261). The assay can be described thus: Cytochrome panel assay with activity outcomes. Particulars: recombinant CYP, pro-luciferin dealkylation, luminescence, p450-cyp2c19; series mostly up to 57.1 µM; activity, negative = inhibition: at the top concentration.
Chain of Cytochrome P450 2C19 (Homo sapiens) (P33261 whole entry, looked up): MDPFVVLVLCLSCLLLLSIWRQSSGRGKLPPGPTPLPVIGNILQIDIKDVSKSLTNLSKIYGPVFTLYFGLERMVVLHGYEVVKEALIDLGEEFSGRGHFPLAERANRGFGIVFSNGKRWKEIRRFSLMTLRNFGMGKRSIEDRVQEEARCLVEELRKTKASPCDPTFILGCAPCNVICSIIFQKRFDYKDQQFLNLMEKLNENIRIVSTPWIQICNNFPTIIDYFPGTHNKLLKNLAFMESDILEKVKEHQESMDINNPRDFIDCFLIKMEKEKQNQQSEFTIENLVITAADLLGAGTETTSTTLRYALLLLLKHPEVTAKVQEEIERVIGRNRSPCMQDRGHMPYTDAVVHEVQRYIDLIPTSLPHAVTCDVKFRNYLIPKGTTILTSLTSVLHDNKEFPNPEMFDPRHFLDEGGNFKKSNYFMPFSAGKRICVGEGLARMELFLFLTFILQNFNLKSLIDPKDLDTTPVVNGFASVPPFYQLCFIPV
As for `O=C(Oc1ccccc1)N1CCC2(CCN(Cc3nccs3)CC2)CC1`, the “activity, negative = inhibition” value is -5.16% (inactive).

As to `Cc1cc(NC(=O)CCC(=O)N2CCC3(CC2)OCCO3)no1`, the AC50 result is “inactive”.

On to `COc1cc2ccccc2c2cc([N+](=O)[O-])oc12`, for which the activity, negative = inhibition is -34.1% [at 11.4 µM] (inactive).

Regarding `CC(C)NC(=O)N1CCC2(CC1)CCN(C(=O)Oc1ccccc1)CC2`, the “activity, negative = inhibition” value was 1.3% (inactive).

`Cc1ccccc1-c1cncnc1NCCc1cnc[nH]1`: the AC50 is 0.0501 µM (active).

Turning to `CCN1C[C@@]2(COC)CC[C@H](OC)[C@]34[C@@H]1[C@]1(OCO[C@@]15C[C@@H](OC)C1C[C@H]3[C@H]5[C@@H]1OC)[C@H](O)[C@@H]24`, the activity, negative = inhibition is 8.77% [at 25.6 µM] (inactive).

For `O=C(Oc1ccc(S(=O)(=O)F)cc1F)c1ccccc1Cl`, the activity, negative = inhibition was 11.2% [at 11.4 µM] (inactive).

On to `S=P(C1CCCCC1)(C1CCCCC1)[C@H](c1cccnc1)N1CCCC1`, for which the AC50 was 1.26 µM (active).

Turning to `C=C(C)[C@H]1CC[C@]2(C(=O)O)CC[C@]3(C)[C@@H](CC[C@H]4[C@@]5(C)CC[C@@H](O)C(C)(C)[C@@H]5CC[C@@]43C)[C@H]12`, the “activity, negative = inhibition” value was 24.5% [at 25.6 µM] (inactive).

In the case of `C=CCN1C[C@H](C)N([C@H](c2ccc(C(=O)N(CC)CC)cc2)c2cccc(O)c2)C[C@H]1C`, the “activity, negative = inhibition” value is -25% (inactive).

In the case of `COc1ccc2c(c1OC)C(=O)O[C@H]2[C@H]1c2cc3c(cc2CCN1C)OCO3`, the AC50 was 1.26 µM (active).

Take `CS(=O)c1ccc(-c2nc(-c3ccc(F)cc3)c(-c3ccncc3)[nH]2)cc1` (stereo not drawn): the AC50 result is “inactive and 39.8 nM (active)”.

With `O=C(c1ccccc1F)c1cn(CC(=O)N2CCOCC2)c2ccccc12`, the AC50 was 10 µM (active).

`CC(C(=O)c1c[nH]c2ccccc12)N1CCSCC1` (stereo not drawn): the AC50 was 8.91 µM (active).

Turning to `Cc1ccc2c(c1)N(CCC(=O)N1CCC3(CC1)OCCO3)C(=O)C(C)O2` (stereo not drawn), the AC50 was 0.708 µM (active).

In the case of `C1C[C@@H]2CN(CCCN3CCOCC3)[C@@H](C1)O2`, the activity, negative = inhibition was -1.65% [at 11.4 µM] (inactive).

On to `COc1cc2c(cc1O)C[C@H]1c3c(cc(O)c(OC)c3-2)CCN1C`, for which the activity, negative = inhibition was -10.6% [at 25.6 µM] (inactive).

In the case of `O=C(CCN1CC2CCC(CC2)C1)c1cccs1`, the activity, negative = inhibition was -19% [at 11.4 µM] (inactive).

With `CN(C)[C@@H]1C(=O)C(C(N)=O)=C(O)[C@]2(O)C(=O)C3=C(O)c4c(O)cccc4[C@@](C)(O)[C@H]3[C@H](O)[C@@H]12`, the AC50 entry is “inactive”.

Turning to `S=C(S)N1CCCC1`, the AC50 was 3.98 µM (active).

For `O=C(O)[C@H]1[C@H](C(=O)O)[C@H]2CC[C@@H]1O2`, the “activity, negative = inhibition” value was 5.08% (inactive).

For `COC(=O)N1CCC2(CCN(CC(C)C)CC2)CC1`, the “activity, negative = inhibition” value was -27.3% (inactive).

On to `O=C(O)CP(=O)(O)c1ccc(Cl)cc1`, for which the “activity, negative = inhibition” value is -4.15% (inactive).

With `N#Cc1ccc(CN2CCCC3(CCN(C(=O)Oc4ccccc4)CC3)C2)cc1`, the “activity, negative = inhibition” value is 22.4% (inactive).

Consider `C[C@H](Br)C(=O)N[C@H](CO)C(=O)O`, for which the activity, negative = inhibition is 4.64% [at 11.4 µM] (inactive).

Consider `CCC[C@@](C)(COC(N)=O)COC(=O)NC(C)C`, for which the activity, negative = inhibition is -25% [at 25.6 µM] (inactive).

For the compound `CCOC(=O)C1Cc2c([nH]c3ccccc23)CN1` (stereo not drawn), the half-maximal activity concentration (AC50) was 1.58 µM (active).

With `CN1[C@@H]2CC[C@H]1CC(NC(=O)c1nn(C)c3ccccc13)C2` (stereo partly drawn), the AC50 result was “inactive”.

For the compound `Cc1ccc(N(C)C(=O)Oc2cccc3ccc(C)nc23)cc1`, the AC50 is 7.94 µM (active).

Take `CC(C)(O)/C=C\C(=O)[C@](C)(O)[C@H]1[C@H](O)C[C@]2(C)[C@@H]3CC=C4[C@@H](C=C(O)C(=O)C4(C)C)[C@]3(C)C(=O)C[C@@]12C`: the “activity, negative = inhibition” value is -7.19% [at 11.4 µM] (inactive).

For `O=C(OC1CCN(CCCl)CC1)C(c1ccccc1)c1ccccc1`, the “activity, negative = inhibition” value was -33.4% (inactive).

As to `O=C(c1cc(-c2ccccc2)nc2ccccc12)N1CCC2(CC1)OCCO2`, the AC50 is 10 µM (active).

With `Nc1ccc(CCN2CCN(c3cccc(C(F)(F)F)c3)CC2)cc1`, the AC50 was 7.94 µM (active).

Consider `CC1(C)[C@@H]2CC[C@]1(C)CN(CCC[N+](C)(C)C)C2`, for which the “activity, negative = inhibition” value was 6.07% [at 11.4 µM] (inactive).

As to `CC(C)(c1ccc(OC[C@@H]2CO2)cc1)c1ccc(OC[C@H]2CO2)cc1`, the “activity, negative = inhibition” value was 21.1% (inactive).

Take `c1ccc(CN2CCCC3(CCNCC3)C2)cc1`: the “activity, negative = inhibition” value was -12.1% (inactive).

In the case of `COc1ccc2[nH]cc(CCN(C)C)c2c1`, the “activity, negative = inhibition” value is 9.02% (inactive).

On to `COc1ccc(C2NCc3ccc4c(c3-n3cccc32)OCO4)cc1OC` (stereo not drawn), for which the half-maximal activity concentration (AC50) was 3.16 µM (active).

Consider `OC(c1ccccc1)(c1ccccc1)C1CCNCC1`, for which the “activity, negative = inhibition” value was -28% [at 25.6 µM] (inactive).

Consider `O=C1OC(=O)[C@@H]2[C@@H]1[C@@H]1CC[C@H]2O1`, for which the “activity, negative = inhibition” value is 12.7% (inactive).

In the case of `COc1ccc(C(=O)c2c(C)n(CCN3CCOCC3)c3cc(I)ccc23)cc1`, the “activity, negative = inhibition” value was 7.54% (inactive).

`COC(=O)C1(C)C=C2C(=C(C)C(=O)C2C)CN1` (stereo not drawn): the “activity, negative = inhibition” value was -14.7% (inactive).

As to `COc1ccc(C2SCC(=O)Nc3c2c(C)nn3-c2ccccc2)cc1OC` (stereo not drawn), the AC50 is 10 µM (active).

With `C[C@H]1CCCC=CC2C[C@H](O)C[C@@H]2[C@H](O)/C=C\C(=O)O1` (stereo partly drawn), the “activity, negative = inhibition” value was -16.3% (inactive).

As for `CC(C)n1cnc2c(C(=O)N[C@H]3CN4CCC3CC4)cc(Cl)cc21`, the AC50 is 1 µM (active).

As for `c1cnc(N2CC[C@@]3(CCCNC3)C2)nc1`, the “activity, negative = inhibition” value was -7.58% (inactive).

For `CCC1=C(C[C@H]2NCCc3cc(OC)c(OC)cc32)C[C@H]2c3ccccc3CCN2C1`, the “activity, negative = inhibition” value was -4.76% [at 11.4 µM] (inactive).

Regarding `CN1CCN(c2ccc3ccccc3n2)CC1`, the AC50 entry was “inactive”.

(Values after PubChem BioAssay AID1851 (National Center for Advancing Translational Sciences (NCATS), 2009).)
